Measured values taken from PubChem BioAssay AID504608 (National Center for Advancing Translational Sciences (NCATS), 2011).
Where “and” joins values, the source holds several entries; their conditions need not be identical. Identical values can stand only once. Calls of active or inactive are those of the source. Calls follow the shape of the dose curve; as a rule, active = well fitted inhibition curve with a large enough effect; inconclusive = small, poorly fitted or top-dose-only effect; inactive = flat fitted curve, though single readings scatter.

test: Quantitative high throughput screen for delayed death inhibitors of the malarial parasite plastid, 48 hour incubation.; conditions: P. falciparum in erythrocytes, luciferase growth
Text: NIH Molecular Libraries Probe Production Network [MLPCN] NIH Chemical Genomics Center [NCGC] MLPCN Grant: R21 NS059500 Assay Provider: David Fidock and Eric Ekland, Columbia University The goal of this screen is to discover new antimalarial compounds that act by inhibiting the development of the apicoplast in the malarial parasite Plasmodium falciparum. The biochemical processes that make this organelle essential for erythrocytic stage parasites are not well understood. However, antibiotics, such as azithromycin and tetracycline, which target the apicoplast translational machinery, have a potent antimalarial effect. […] We have developed a cell-based assay that measures parasite growth based on the expression of an integrated copy of a firefly luciferase reporter. To detect small molecules that cause this 'delayed death' phenotype, erythrocytes infected with the luciferase-expressing parasites were incubated with compounds for either one or two generations, corresponding to 48 and 96 hours, respectively. Compounds that inhibit parasite growth in the second generation, but not the first, should be enriched in antimalarials that target the apicoplast. Growth inhibition is detected by a decrease in luciferase activity
Four microliters of culture medium (RPMI 1640 with 0.5% w/v Albumax (GIBCO), 24 mM sodium bicarbonate and 10 ug/mL gentamycin) were dispensed by a Multi-drop Combi into white solid 1536-well plates (Grenier) and 23 nL compound was added by a pin tool. Four microliters of infected erythrocytes (2% hematocrit, 0.1% parasitemia final concentration) in culture medium were dispensed and the plates incubated for 48 hours at 37 C in 5% CO2. Two microliters of luciferase detection reagent was added and luminescence was detected by a ViewLux (PerkinElmer) reader

**Q.** With `C[C@@H]1CN([C@H](C)CO[Si](C)(C)C(C)(C)C)C(=O)c2cc(NC(=O)Nc3ccccc3)ccc2O[C@@H](C)CCCCO[C@H]1CN(C)S(=O)(=O)c1ccc(F)cc1` as the molecule, how does the Potency read?
**A.** 225 nM (active)

**Q.** Which Potency does the source give for `C[C@@H]1CN([C@@H](C)COC(C)(C)C)C(=O)c2cc(NC(=O)Nc3ccccc3)ccc2O[C@@H](C)CCCCO[C@H]1CN(C)S(=O)(=O)c1ccc(F)cc1` here?
**A.** 1.3 nM (active)

**Q.** For `COCCOCOC[C@H](C)N1C[C@@H](C)[C@H](CN(C)S(=O)(=O)c2ccc(F)cc2)OCCCC[C@H](C)Oc2ccc(NC(=O)Nc3ccccc3)cc2C1=O`, which Potency is on record?
**A.** 11.3 nM (active)

**Q.** Which Potency does the source give for `C[C@@H]1CN([C@@H](C)CO)C(=O)c2cc(NC(=O)Nc3ccccc3)ccc2O[C@@H](C)CCCCO[C@H]1CN(C)Cc1ccc(C(F)(F)F)cc1` here?
**A.** 1000 nM (active)

**Q.** Which Potency does the source give for `C[C@@H]1CN([C@@H](C)CO)C(=O)c2cc(NC(=O)Nc3ccccc3)ccc2O[C@@H](C)C/C=C/CO[C@H]1CN(C)S(=O)(=O)c1ccc(F)cc1` here?
**A.** 142 nM (active)

**Q.** Which Potency does the source give for `C=CCOC(=O)N(C)C[C@H]1OCCCC[C@H](C)Oc2ccc(NC(=O)Nc3ccccc3)cc2C(=O)N([C@@H](C)CO[Si](C)(C)C(C)(C)C)C[C@H]1C` here?
**A.** 283 nM (active)

**Q.** With `C[C@@H]1CN([C@@H](C)CO)C(=O)c2cc(NC(=O)Nc3ccccc3)ccc2O[C@@H](C)CCCCO[C@H]1CN(C)S(=O)(=O)c1cccnc1` as the molecule, how does the Potency read?
**A.** 2830 nM (active)

**Q.** Which Potency does the source give for `C=CCOC(=O)N(C)C[C@@H]1OCCCC[C@H](C)Oc2ccc(NC(=O)Nc3ccccc3)cc2C(=O)N([C@H](C)COC(=O)c2ccccc2)C[C@H]1C` here?
**A.** 504 nM (active)

**Q.** With `C[C@@H]1CN([C@@H](C)CO)C(=O)c2cc(Nc3nc4ccccc4o3)ccc2O[C@@H](C)CCCCO[C@H]1CN(C)S(=O)(=O)c1ccc(F)cc1` as the molecule, how does the Potency read?
**A.** 1590 nM (active)

**Q.** For `COCOC[C@H](C)N1C[C@@H](C)[C@H](CN(C)S(=O)(=O)c2ccc(F)cc2)OCCCC[C@H](C)Oc2ccc(NC(=O)Nc3ccccc3)cc2C1=O`, which Potency is on record?
**A.** 10 nM (active)

**Q.** For `Cc1noc(C)c1NC(=O)Nc1ccc2c(c1)C(=O)N(C(C)C)C[C@@H](C)[C@H](CN(C)S(=O)(=O)c1ccc(F)cc1)OCCCC[C@H](C)O2`, which Potency is on record?
**A.** 63.4 nM (active) and 1.59 µM (active)

**Q.** Which Potency does the source give for `C[C@@H]1CN([C@@H](C)CN=[N+]=[N-])C(=O)c2cc(NC(=O)Nc3ccccc3)ccc2O[C@@H](C)CCCCO[C@H]1CN(C)S(=O)(=O)c1ccc(F)cc1` here?
**A.** 3.6 nM (active)

**Q.** With `CC(C)NC(=O)Nc1ccc2c(c1)C(=O)N([C@@H](C)CO)C[C@@H](C)[C@H](CN(C)S(=O)(=O)c1ccc(F)cc1)OCCCC[C@H](C)O2` as the molecule, how does the Potency read?
**A.** 634 nM (active)

**Q.** Which Potency does the source give for `C[C@@H]1CN([C@@H](C)COC(=O)C(C)(C)C)C(=O)c2cc(NC(=O)Nc3ccccc3)ccc2O[C@@H](C)CCCCO[C@H]1CN(C)S(=O)(=O)c1ccc(F)cc1` here?
**A.** 11.3 nM (active)

**Q.** With `C[C@@H]1CCCCO[C@H](CN(C)C(=O)Nc2ccc(F)cc2)[C@H](C)CN([C@@H](C)CO)C(=O)c2cc(NS(=O)(=O)c3ccccc3)ccc2O1` as the molecule, how does the Potency read?
**A.** 356 nM (active)

**Q.** Which Potency does the source give for `C[C@@H]1CN([C@@H](C)CO)C(=O)c2cc(NC(=O)Nc3ccccc3)ccc2O[C@@H](C)CCCCO[C@H]1CN(C)C(=O)OC(C)(C)C` here?
**A.** 565 nM (active)

**Q.** For `C[C@@H]1CN([C@@H](C)CO)C(=O)c2cc(NC(=O)Nc3ccccc3)ccc2O[C@@H](C)CCCCO[C@H]1CN(C)S(=O)(=O)c1cccc(F)c1`, which Potency is on record?
**A.** 10 nM (active)

**Q.** For `C[C@@H]1CN([C@@H](C)CO)C(=O)c2cc(NC(=O)Nc3ccccc3)ccc2O[C@@H](C)C/C=C\CO[C@H]1CN(C)S(=O)(=O)c1ccc(F)cc1`, which Potency is on record?
**A.** 356 nM (active)

**Q.** With `COc1ccc(COC[C@H](C)N2C[C@@H](C)[C@H](CN(C)Cc3ccc(OC)cc3)OCCCC[C@H](C)Oc3ccc(NC(=O)Nc4ccccc4)cc3C2=O)cc1` as the molecule, how does the Potency read?
**A.** 565 nM (active)

**Q.** With `C[C@@H]1CN([C@@H](C)COC(=O)c2ccccc2)C(=O)c2cc(NC(=O)Nc3ccccc3)ccc2O[C@@H](C)CCCCO[C@H]1CN(C)C(=O)OC(C)(C)C` as the molecule, how does the Potency read?
**A.** 400 nM (active)

**Q.** With `C[C@@H]1CN(CCO[Si](C)(C)C(C)(C)C)C(=O)c2cc(NC(=O)Nc3ccccc3)ccc2O[C@@H](C)CCCCO[C@H]1CN(C)S(=O)(=O)c1ccc(F)cc1` as the molecule, how does the Potency read?
**A.** 56.5 nM (active)

**Q.** For `C[C@@H]1CN([C@@H](C)CO)C(=O)c2cc(NC(=O)Nc3ccccc3)ccc2O[C@@H](C)CCCCO[C@H]1CN(C)S(=O)(=O)c1ccc(C(F)(F)F)cc1`, which Potency is on record?
**A.** 896 nM (active)

**Q.** With `C[C@@H]1CCCCO[C@@H](CN(C)Cc2ccc(F)cc2)[C@H](C)CN([C@@H](C)CO)C(=O)c2cc(NC(=O)Nc3ccccc3)ccc2O1` as the molecule, how does the Potency read?
**A.** 4000 nM (active)

**Q.** With `COc1ccc(COCCN2C[C@@H](C)[C@H](CN(C)S(=O)(=O)c3ccc(F)cc3)OCCCC[C@H](C)Oc3ccc(NC(=O)Nc4ccccc4)cc3C2=O)cc1` as the molecule, how does the Potency read?
**A.** 100 nM (active)

**Q.** With `C[C@@H]1CN([C@@H](C)CO)C(=O)c2cc(NC(=O)Nc3ccccc3)ccc2O[C@@H](C)CCCCO[C@H]1CN(C)S(=O)(=O)c1ccccc1F` as the molecule, how does the Potency read?
**A.** 634 nM (active)

**Q.** For `C=CCOC(=O)N(C)C[C@@H]1OCCCC[C@H](C)Oc2ccc(NC(=O)Nc3ccccc3)cc2C(=O)N([C@@H](C)CO)C[C@H]1C`, which Potency is on record?
**A.** 356 nM (active)

**Q.** With `CC(C)N1C[C@@H](C)[C@H](CN(C)S(=O)(=O)c2ccc(F)cc2)OCCCC[C@H](C)Oc2ccc(NC(=O)Nc3ccccc3)cc2C1=O` as the molecule, how does the Potency read?
**A.** 17.9 nM (active)

**Q.** Which Potency does the source give for `C[C@@H]1CN([C@@H](C)COC(=O)c2ccccc2)C(=O)c2cc(NC(=O)Nc3ccccc3)ccc2O[C@@H](C)CCCCO[C@H]1CN(C)S(=O)(=O)c1ccc(F)cc1` here?
**A.** 63.4 nM (active)

**Q.** For `C[C@@H]1CN(C)C(=O)c2cc(NC(=O)Nc3ccccc3)ccc2O[C@@H](C)CCCCO[C@@H]1CN(C)S(=O)(=O)c1ccc(F)cc1`, which Potency is on record?
**A.** 1260 nM (active)

**Q.** With `C[C@@H]1CN([C@@H](C)CO)C(=O)c2cc(N)ccc2O[C@@H](C)CCCCO[C@H]1CN(C)S(=O)(=O)c1ccc(F)cc1` as the molecule, how does the Potency read?
**A.** 159 nM (active)

**Q.** With `C[C@@H]1CN([C@@H](C)CO[Si](C)(C)C(C)(C)C)C(=O)c2cc(NC(=O)Nc3ccccc3)ccc2O[C@@H](C)CCCCO[C@H]1CN(C)S(=O)(=O)c1ccc(F)cc1` as the molecule, how does the Potency read?
**A.** 1.1 nM (active)

**Q.** For `C[C@@H]1CN(CCO)C(=O)c2cc(NC(=O)Nc3ccccc3)ccc2O[C@@H](C)CCCCO[C@H]1CN(C)S(=O)(=O)c1ccc(F)cc1`, which Potency is on record?
**A.** 179 nM (active)

**Q.** For `Cc1noc(C)c1NC(=O)Nc1ccc2c(c1)C(=O)N([C@@H](C)CO)C[C@@H](C)[C@H](CN(C)S(=O)(=O)c1ccc(F)cc1)OCCCC[C@H](C)O2`, which Potency is on record?
**A.** 126 nM (active)
